Screens as filed in PubChem.
CYP2C19 inh: human CYP2C19 inhibition; CYP2C19 Supersomes, luciferin-H EGE luminescence, 30 min; inhibition, % at 5 µM; actives 21% (n = 96,000);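 active = CYP2C19 inhibition above a set limit at 5 µM in the primary screen, cut at about 50% in these data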;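 also: plate controls were negative control wells for no effect and 2.5 mM tranylcypromine positive control for full effect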
Target sequence (P33261 whole entry, looked up): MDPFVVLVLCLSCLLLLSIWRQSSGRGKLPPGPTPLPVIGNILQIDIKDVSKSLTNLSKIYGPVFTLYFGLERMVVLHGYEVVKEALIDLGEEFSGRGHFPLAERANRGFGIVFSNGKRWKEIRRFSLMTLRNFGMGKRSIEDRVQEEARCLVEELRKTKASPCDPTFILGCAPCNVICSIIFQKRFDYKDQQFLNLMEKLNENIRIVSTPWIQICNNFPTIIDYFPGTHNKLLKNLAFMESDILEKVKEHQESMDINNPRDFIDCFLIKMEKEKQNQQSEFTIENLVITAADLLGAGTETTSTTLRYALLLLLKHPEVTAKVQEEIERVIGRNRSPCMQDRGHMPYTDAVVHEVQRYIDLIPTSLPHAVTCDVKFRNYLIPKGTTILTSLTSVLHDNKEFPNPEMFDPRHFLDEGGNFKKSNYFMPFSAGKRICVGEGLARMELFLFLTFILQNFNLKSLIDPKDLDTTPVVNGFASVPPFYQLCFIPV
CYP2C19 act: activators of human cytochrome P450 2C19; activation factor at 5 µM; 96,000 tested, under 10 active; recombinant CYP2C19, luciferin-H EGE luminescence; stronger effect = higher value; 0 = fully inhibited enzyme, 1 = untreated enzyme; AID 1025; P33261;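 active = activation factor of at least 2 at 5 µM in the primary screen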;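 also: 0 = wells with 2.5 mM tranylcypromine and 1 = vehicle-only wells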
CYP2C9 activ: CYP2C9 (human) activation. recombinant CYP2C9, luciferin-H conversion, luminescence; stronger effect = higher value; factor 1 = untreated enzyme, 0 = blocked. activation factor at 5 µM. actives 1.4% (n = 96,000);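 active = activation factor of 2 or more for CYP2C9 at a 5 µM dose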;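 also: 0 = sulfaphenazole-blocked wells and 1 = vehicle-only wells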
CYP2C9 inh: blocks human cytochrome P450 2C9; P11712; CYP2C9 Supersomes, luciferin-H conversion, luminescence; inhibition, % at 5 µM; actives 20% (n = 96,000); AID 777;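 active = blocking of liver enzyme CYP2C9 beyond about 50% at 5 µM, limit read from the data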
sEH act: soluble epoxide hydrolase (human) activation; P34913; activation, % at 2 µM; actives 0.04% (n = 91,000); purified human sEH enzymatic activity, activator screen; AID 717; in the data active = activation above about 37%
sEH inh: blocks human soluble epoxide hydrolase activity. recombinant human sEH enzymatic activity assay. inhibition, % at 2 µM. actives 0.34% (n = 91,000). P34913. AID 707; in the data active = inhibition above about 80%
* hit, by the source's call; . = no result given. This is a sample that favours compounds with a hit; in the whole collection about 27% have one here.

SMILES	CYP2C19 inh	CYP2C19 act	CYP2C9 activ	CYP2C9 inh	sEH act	sEH inh
COC(=O)c1cc2oc(C)cc2n1CC(=O)N1CCCc2ccccc21	67*	0.3	0.3	68*	0	-1
COC(=O)c1ccccc1NC(=O)C1CC(=O)N(c2ccc(C)c(C)c2)C1 (stereo unspecified)	37	0.6	1.5	-54	15	-16
O=c1cc(CSc2nnc(Nc3ccccc3)s2)nc2sccn12	3	1	0.6	40	0	-2
O=C(CN1CCN(S(=O)(=O)c2ccccc2)CC1)NC(=O)NCc1ccccc1	36	0.6	0.4	62*	-1	4
COC(=O)c1ccccc1NC(=O)Cn1ccnc1	100*	0	0.2	84*	0	-3
CCC1c2ccc(C)n2CCN1C(=O)Nc1ccccc1C(=O)OC (stereo unspecified)	86*	0.1	0.4	59*	1	1
COc1ccc(CN(CCN2CCOCC2)C(=O)c2c(F)cccc2F)cc1OC	52*	0.5	0.6	37	-1	1
COc1ccc(-c2cc(C(F)(F)F)n3nc(C(=O)NCc4ccco4)cc3n2)cc1	33	0.7	0.8	15	.	.
COc1ccc(-c2noc(CCC(=O)Nc3cccnc3)n2)cc1OC	30	0.7	0.7	28	-4	2
CCCCN1CC(C(=O)NC2CCCCC2)CC1=O (stereo unspecified)	-13	1.1	1.2	-20	-16	17
CC(=O)Nc1ccc(S(=O)(=O)N2CCN(c3cc(C)ccc3C)CC2)cc1	31	0.7	0.1	85*	.	.
c1ccc(OCCSc2nnc3sc4ccccc4n23)cc1	30	0.7	1.1	-9	6	-9
COCCn1c(SCC(=O)c2ccccc2)nc2c(c1=O)SC(C)C2 (stereo unspecified)	91*	0.1	0	96*	-5	5
COc1ccccc1C(=O)NC1CCCCCCC1	.	.	.	.	3	0
CC(C(=O)OCC(=O)Nc1ccc(S(=O)(=O)N2CCCCC2)cc1)N1C(=O)c2ccccc2C1=O (stereo unspecified)	22	0.8	0.1	92*	-36	37
Cc1cc(C)nc(N2CCCC(C(=O)NCC(c3ccccc3)c3ccccc3)C2)n1 (stereo unspecified)	.	.	.	.	-30	30
COc1ccc(C2C3=C(N=C4SCC(=O)N42)c2ccccc2CC3)cc1 (stereo unspecified)	95*	0	0.1	91*	2	-1
CC1CCN(C(=S)NC2CCCCC2)CC1	70*	0.3	0.9	8	.	.
O=C(CSc1nc(-c2ccco2)cc(C(F)(F)F)n1)NCC1CCCO1 (stereo unspecified)	71*	0.3	0.8	24	-4	7
COc1ccc(N2CCN(c3nc4c(c(=O)n(C)c(=O)n4C)n3Cc3ccccc3)CC2)cc1	49	0.5	0.3	68*	7	-7
Cc1c(C(C)(C)C)c(C=S)n2ccccc12	34	0.7	0.7	35	24	-22
O=C(Nc1nnc(COc2ccc(Cl)cc2)s1)c1cccs1	22	0.8	0.5	55*	-1	-2
COc1ccc(-c2nc(NC(=O)C3CCN(c4nc5ccccc5o4)CC3)sc2C)cc1	29	0.7	0.5	51*	2	-3
Cc1ccc(S(=O)(=O)N2CCN(CC(=O)NC(=O)NCc3ccccc3)CC2)cc1C	11	0.9	1	-2	-46	47
O=C(c1ccc(F)cc1)N1CCN(c2ccc([N+](=O)[O-])c(N3CCCCC3)c2)CC1	19	0.8	0.4	62*	3	-5
SMILES	CYP2C19 inh	CYP2C19 act	CYP2C9 activ	CYP2C9 inh	sEH act	sEH inh
COc1ccc(NS(=O)(=O)c2ccc(NS(C)(=O)=O)cc2)cc1	17	0.8	0.8	16	24	-26
CCn1cc(C(=O)NCCC2=CCCCC2)c(=O)c2cc(S(=O)(=O)N(C)C)ccc21	.	.	.	.	4	-4
COCCNC(=O)C(C)N(c1ccc(OC)cc1)S(C)(=O)=O (stereo unspecified)	23	0.8	1.3	-29	5	-4
O=C(CC12CC3CC(C1)CC(CC(=O)N1CCCC1)(C3)C2)N1CCCC1	-8	1.1	1.1	-15	.	.
O=C(Cn1c(=O)oc2cc(S(=O)(=O)N3CCCC3)ccc21)NCc1ccc(F)cc1	5	0.9	0.1	85*	10	-14
CC(=O)NC(Cc1ccccc1F)C(=O)NC1CCN(C(=O)c2cnccn2)CC1 (stereo unspecified)	0	1	1	-1	7	-6
NS(=O)(=O)c1ccc(S(=O)(=O)NCCc2ccccc2)cc1	85*	0.2	0.9	12	2	-2
Cc1cc(C(=O)OCC(=O)N2c3ccccc3CC2C)c(C)o1 (stereo unspecified)	75*	0.3	0.5	48	23	-26
Cc1cccc(NC(=O)CN(C)S(=O)(=O)c2ccc(Br)cc2)n1	96*	0	0.9	7	-3	2
Cc1csc(-c2cnn(-c3ccccc3)c2NC(=O)c2ccccc2)n1	-12	1.1	1	4	6	-4
CCN(Cc1ccccc1)CC(O)COc1ccccc1 (stereo unspecified)	44	0.6	0.9	12	-2	0
CC(C)CC(=O)Nc1ccc(Nc2ccccc2)cc1	.	.	.	.	1	-2
CCOC(=O)c1c(C)n(C)c2ccc(OCC(O)CN(CC)CC)cc12 (stereo unspecified)	-9	1.1	1	0	0	1
COc1ccccc1C(=O)Nn1c(C2CCC2)nc2ccccc2c1=O	54*	0.5	0.1	95*	5	-6
Cc1ccc(Cn2c(N3CCCCCC3)nc3c2c(=O)[nH]c(=O)n3C)cc1	3	1	1	0	-12	12
COc1cccc2c(=O)n(CC(=O)Nc3cccc(F)c3)ccc12	41	0.6	0.8	17	-7	6
CCN(CC)C(=O)CSc1nc(O)c(Cc2ccccc2)c(=O)n1-c1ccccc1	-2	1	1	-4	9	-5
Cc1nn(-c2cccc(Cl)c2)c2c1C(c1ccncc1)C(C#N)=C(N)O2 (stereo unspecified)	50*	0.5	0.4	62*	-2	4
COc1ccc(-c2nc(CNS(=O)(=O)c3ccc(OC)c(OC)c3)cs2)cc1	82*	0.2	0.4	55*	18	-20
CC(=O)N(CCC(c1ccccc1)c1ccco1)Cc1cccs1 (stereo unspecified)	32	0.7	0.6	43	.	.
CCOC(=O)Cc1nnc(NC(=O)CSc2ccccc2)s1	-10	1.1	0.8	17	0	-1
CCc1ccccc1-n1c(-c2ccncc2)n[nH]c1=S	68*	0.3	0.3	68*	.	.
N#CC1=C(N)Oc2n[nH]c(-c3ccc(F)cc3)c2C1c1cccnc1 (stereo unspecified)	70*	0.3	0.5	55*	-2	4
